Drawing on PubChem BioAssay (NCI), this text covers growth for 40 compounds.

Compounds without any hit were thinned out: in the full panel of roughly 83,000, 20% have a hit.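 For each line, cells grew in 96-well plates with the test compound present at a single concentration for 48 hours.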 Calls of active or inactive are those of the source.

In this assay the test system is NCI-H522 lung. Kind of assay: NCI-60 one-dose screen, 48 h (100 = growth as untreated, 0 = no growth, -100 = all killed). Conditions: 10 µM unless noted. Here is the method:
Growth inhibition of the NCI-H522 human Non-Small Cell Lung tumor cell line is measured as a screen for anti-cancer activity. Cells are grown in 96 well plates and exposed to the test compound for 48 hours. Compounds are tested at a single concentration, which is 10^-5 M for most compounds. The reported endpoint is percent growth (GI% or GIPRCNT), where numbers from 0 - 100% represent growth inhibition, and numbers from -100% - 0 represent cell death. For example, a value of 40 represents 60% growth inhibition. A value of 0 means no net growth occurred over the course of the experiment. A value of -40 indicates 40% of cells at the beginning of the experiment died by the end of the experiment. A value of -100 means all cells are dead at the end of the experiment.
NCI-60 Human Tumor Cell Lines Screen was performed using the standard one-dose NCI protocol, which is described in more detail at https://dtp.cancer.gov/discovery_development/nci-60/default.htm.
Compounds with GIPRCNT values below 10 were considered active. Activity score was based on GIPRCNT using the following formula: […]
Score is 0 for GIPRCNT values of 100 or above, 50 for GIPRCNT values of 0, and 100 for GIPRCNT values of -100.
With `CNC(=O)c1cccc(NC(=O)c2ccc3c(c2)nnn3/C(C#N)=C/c2ccccn2)c1`, the growth is -90% (active).

On to `COc1cc(CNC(=O)/C=C/c2ccc3c(c2)OCO3)ccc1OCc1cn(-c2cccc(C(F)(F)F)c2)nn1`, for which the growth was 27% (inactive).

In the case of `O=C(NNc1nc2cc(F)ccc2n2c(CN3CCCCC3)ccc12)c1cnccn1`, the growth was -50.9% (active).

As to `COc1ccc(/C=C/c2nc3ccccc3c(=O)n2CC(=O)Nc2ccc(Cl)cc2)cc1`, the growth is 64.1% (inactive).

`C#CCOc1cc(N(CC)CC)ccc1C(C(=O)NC(C)(C)C)N(C(=O)C1CCc2cc(F)ccc2O1)c1ccc(F)c(Cl)c1` (stereo not given): the growth is 60.5% (inactive).

For `NS(=O)(=O)c1ccc(-n2cc(-c3cccc(NC(=O)c4cc(C(F)(F)F)cc(C(F)(F)F)c4)c3)nn2)cc1`, the growth was 75.4% (inactive).

In the case of `C#CCOc1ccc(/C=N/Nc2nc(-c3cc4cc(OC)ccc4oc3=O)cs2)cc1OC`, the growth was 42% (inactive).

With `CC1[C@H]2[C@H](C[C@H]3[C@@H]4CC=C5c6sc(Nc7ccccc7F)nc6CC[C@]5(C)[C@H]4CC[C@@]32C)O[C@]12CC[C@@H](C)CO2` (stereo not given in full), the growth was -66.5% (active).

With `O=C(O)c1ccc(-c2ccc(/C=N/NC(=O)c3[nH]c4ccc(Br)cc4c3-c3ccccc3)s2)cc1`, the growth is -1.38% (active).

With `Cc1ccc2c(N)c(C(=O)Nc3ccc(OC(F)(F)F)cc3)sc2n1`, the growth was 66.7% (inactive).

Regarding `CN1CCN(c2ccc(C(=O)/C=C/c3ccc(Br)cc3)cc2)CC1`, the growth is 52.8% (inactive).

Consider `O=S(=O)(Nc1cccc(-n2cnc3cc(-c4ccc(O)cc4)ccc32)c1)C1CC1`, for which the growth is 14.4% (inactive).

As for `O=C1Nc2ccc([N+](=O)[O-])cc2C1=Nc1ccccc1`, the growth was 110% (inactive).

In the case of `O=C1/C(=C/C2=Cc3ccccc3OC2)SC(=S)N1c1ccccc1F`, the growth was 92.6% (inactive).

With `CC(=O)OC[C@@]1(C)C2CC[C@]3(C)C(CC=C4C5CC(C)(C)CC[C@]5(C(=O)Nc5ccc(Br)cc5)CC[C@]43C)[C@@]2(C)C[C@@H](OC(C)=O)[C@@H]1OC(C)=O` (stereo not given in full), the growth is 45.6% (inactive).

On to `CC(=O)Nc1ccc(-n2cnc3ccc(-c4ccc(O)cc4)cc32)cc1`, for which the growth was 54% (inactive).

On to `CCOC(=O)C1=C(N)N(c2ccccc2)C2=C(C(=O)CC(C)(C)C2)C1c1ccccc1Cl` (stereo not given), for which the growth was 57.5% (inactive).

As to `C/C(=N\N=C1/C(=O)Nc2ccc(Cl)cc21)c1ccc2c(c1)Nc1ccccc1S2`, the growth is -34% (active).

For `Cc1ccccc1[C@H]1C(C(=O)c2ccc(Cl)cc2)C2(N[C@@H]1c1ccccc1)C(=O)Nc1ccc(Cl)cc12` (stereo not given in full), the growth is -48.6% (active).

In the case of `O=C(/C=C/Nc1ccc(Cl)cc1)c1ccc2c(c1)Nc1ccccc1S2`, the growth was 34.9% (inactive).

As to `Cc1ccc2c(c1)nc(-c1ccccc1)n2CC(=O)N=Nc1c(O)[nH]c2ccc(Br)cc12`, the growth was -60.7% (active).

As for `O=C(O)c1cccc(-c2ccc(/C=N/NC(=O)c3[nH]c4ccc(Br)cc4c3-c3ccccc3)o2)c1`, the growth is -12.6% (active).

Regarding `COc1ccc(C(=O)/C=C/c2cccc(Br)c2)cc1S(N)(=O)=O`, the growth is -79% (active).

For the compound `N#Cc1c(-c2ccccc2Cl)cc(-c2ccc3ccccc3c2)[nH]c1=O`, the growth is 85% (inactive).

Take `Cc1nc(Nc2ncc(C(=O)Nc3c(C)cccc3Cl)s2)cc(N2CCN(CCCNC(=O)COc3ccc(C4CCC(=O)NC4=O)cc3)CC2)n1` (stereo not given): the growth is 17% (inactive).

For the compound `CC1=C(C(=O)OCc2ccccc2)C(c2ccc(-n3cncn3)cc2)n2c(nc3ccccc32)N1` (stereo not given), the growth is 19.3% (inactive).

Take `COc1ccc(-c2nc3cc(C)ccc3n2CC(=O)N=Nc2c(O)[nH]c3ccc(Cl)cc23)cc1`: the growth was 14.9% (inactive).

On to `COc1ccc2nc(Nc3cccc(NC(=O)c4ccc(CN5CCCN(C)CC5)c(C(F)(F)F)c4)c3)ccc2c1`, for which the growth was -50.7% (active).

With `COc1ccc2[nH]c(O)c(N=NC(=O)COc3ccc(NC(=O)Nc4ccccc4)cc3)c2c1`, the growth was 21.1% (inactive).

Take `CCOC(=O)C1=C(N)N(c2ccccc2)C2=C(C(=O)CC(C)(C)C2)C1c1ccc([N+](=O)[O-])cc1` (stereo not given): the growth was 79.2% (inactive).

For `CC1(C)CC[C@]2(C(=O)Nc3ccc(F)cc3)CC[C@]3(C)C(=CCC4[C@@]5(C)C[C@@H](O)[C@H](O)[C@@](C)(CO)C5CC[C@]43C)C2C1` (stereo not given in full), the growth is 32.8% (inactive).

Turning to `COc1ccc(NC(=O)Cn2c(O)c(N=Nc3ccc(S(N)(=O)=O)cc3)c3ccccc32)cc1`, the growth was 66.6% (inactive).

With `Nc1nc(-c2ccccc2)c(N=Nc2ccc(Cl)cc2[N+](=O)[O-])s1`, the growth is 82.7% (inactive).

`N#Cc1c(-c2ccc(Cl)cc2)nc2n[nH]c(-c3ccc(Cl)cc3)c2c1-c1cccs1`: the growth was 54.4% (inactive).

Consider `C/C(=N\N=C\c1cc([N+](=O)[O-])ccc1Cl)c1ccc2c(c1)Nc1ccccc1S2`, for which the growth was 60.3% (inactive).

`CCCCOc1ccc(NC(=O)c2sc3nc(C)ccc3c2N)cc1`: the growth was 17.3% (inactive).

For the compound `COc1cc(OC)cc(C(=O)Nc2cccc(-c3cn(-c4ccc(S(N)(=O)=O)cc4)nn3)c2)c1`, the growth is 69.1% (inactive).

As for `COc1cc(-c2cc(-c3cccc(OCC(=O)O)c3)[nH]c(=O)c2C#N)cc(OC)c1OC`, the growth was 104% (inactive).

On to `CN1CCN(c2ccc3c(c2)nc(NNC(=O)c2ncccn2)c2cccn23)CC1`, for which the growth is -7.36% (active).

As for `O=c1cc(-c2ccccc2)oc2cc(OCCCC[P+](c3ccccc3)(c3ccccc3)c3ccccc3)cc(O)c12`, the growth was -81.9% (active).
